The entries come from a sample that favours hits as a whole.
AMA1 RON2 block = qHTS for Inhibitors of AMA1-RON; Towards Development of Antimalarial Drug Lead: Primary Screen; AlphaScreen AMA1-biotinylated RON2 peptide binding; Potency, µM (highest dose often 58.2 µM), without a hit: at the highest dose activity change, negative = inhibition, actives largely listed as inhibitors; 0.2% of 360,000 active; AID 720542, 2013; active = well fitted inhibition curve with a large enough effect; inconclusive = small, poorly fitted or top-dose-only effect; inactive = no such curve, though single readings can be large or run the other way;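 also: potency is read from the fitted curve at half-maximal effect; 0% = vehicle wells and -100% = peptide control; nearly all actives have a fitted effect of over 45% in size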
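AMA1 (3D7) with his tag at 25 nM final met compounds first, then biotinylated RON2 peptide at 25 nM; detection used donor plus acceptor beads, 10 µg/mL apiece, read by AlphaScreen after 30 min at room temperature.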
CHX counter = Cycloheximide Counterscreen for Small Molecule Inhibitors of Shiga Toxin; cell reporter, cycloheximide protein synthesis inhibition counterscreen; max response, %; 12% of 300,000 active; AID 2314, 2010; in the data active = max response mostly above about 13%, no sharp cut-off; inactive = mostly below about 14%; also: read at 38.3 µM for the half of the compounds with a filed dose; 0% is about no effect
MARV entry inh = qHTS for inhibitors of binding or entry into cells for Marburg Virus; Marburg virus pseudotyped entry inhibition, cell reporter; Potency, µM (top dose mostly 37.8 µM), without a hit: at the highest dose activity change, negative = inhibition, most hits filed as inhibitors; 1.8% of 300,000 active; AID 540276, 2011; calls by dose curve; tested in HEK293 cells; also: potency is read from the fitted curve at half-maximal effect; % is scaled to controls: 0 for no effect and ±100 for the full control effect
LASV entry inh = qHTS for Inhibitors of binding or entry into cells for Lassa Virus; Lassa virus pseudotype entry inhibition, cell reporter; Potency, µM (highest dose often 37.9 µM), for inactives: top-dose activity change, negative = inhibition, usual class: inhibitors; 1.2% of 300,000 active; calls by dose curve; tested in HEK293 cells; also: potency is read from the fitted curve at half-maximal effect; % is scaled to controls: 0 for no effect and ±100 for the full control effect; nearly all actives have a fitted effect of over 50% in size
Shiga toxin inh = A qHTS for Small Molecule Inhibitors of Shiga Toxin | Vero cells, Shiga toxin protein synthesis inhibition reporter | inhibition, % at 38.7 µM | 9.2% of 290,000 active; in the data active = inhibition mostly above about 28%, no sharp cut-off; inactive = mostly below about 43%; also: 0% is about no effect
Starred values were filed as active, the others as inactive; ? = inconclusive; . = not tested or not shown; [ ] = another dose, or the depositor's remark.

SMILES	AMA1 RON2 block	CHX counter	MARV entry inh	LASV entry inh	Shiga toxin inh
ON=C(CCc1ccccc1)CCc1ccccc1	-6%	.	-8%	?	.
O=C(NCc1cccc(Cl)c1)c1ccc2nc(N3CCCCC3)sc2c1	.	.	2%[46.1 µM]	-4%[46.1 µM]	.
COc1ccc(C(C)(NC(C)=O)c2nc(-c3ccccc3OC)cs2)cc1 (stereo unspecified)	-18%	.	.	.	.
c1ccc2c(Nc3ccc4c(c3)OCCO4)c3c(nc2c1)CCCC3	-5%	14	?	7.9µM*	-3
N#Cc1ccc(C(=O)Nc2nnc(-c3ccco3)o2)cc1	38%	13	?	-15%	37
COc1cc(OC)c(C(=O)/C=C/c2ccc(OCc3ccccc3)c(OC)c2)c(OC)c1	-15%	5	11µM*	?	6
CCOc1ccc(Nc2nc(C)c(NC(=O)c3cccc(OC)c3)c(Nc3ccc(OCC)cc3)n2)cc1	.	.	11µM*	3%[46.1 µM]	.
O=C(Nc1cccc(F)c1)c1ccccc1	1%	38*	0%	9%	79*
COc1ccc(/C(N)=N/OC(=O)c2cccc([N+](=O)[O-])c2)cc1	-4%	1	?	?	26
CN(C)c1ccc(/C=C2/C(=N\O)C3CCN2CC3)cc1	-13%	41*	5%[46.1 µM]	5%[46.1 µM]	89*
C[C@H](CO)N1C[C@H](C)[C@@H](CN(C)CC2CC2)Oc2c(NC(=O)Cc3ccccc3)cccc2C1=O	6%	.	.	.	.
O=C(NNC(=S)Nc1ccc(Cl)cc1Cl)C1CC1	81%	26*	?	5%	21
O=C(NCc1csc(-c2cccs2)n1)c1ccccc1	0%	32*	.	.	38*
Cc1nc(SCc2c(F)cccc2Cl)n[nH]1	17%	15*	12%	-19%[14.3 µM]	24
CN(C)N1C(N)=C(C#N)C(c2ccccc2F)C2=C1CC(C)(C)CC2=O (stereo unspecified)	-2%	1	.	.	6
N#C/C(=C\c1ccccc1C(F)(F)F)C(=O)Nc1ccccc1	-12%	17*	-2%	4%	-3
CCOc1ccccc1NC(=O)Cn1c(=O)n(Cc2ccco2)c(=O)c2ccc(C(=O)NC3CCCC3)cc21	.	.	-1%[46.1 µM]	3%[46.1 µM]	.
COC(=O)c1cc(S(=O)(=O)N2CCN(C(=O)c3ccco3)CC2)cn1C	-6%	1	.	.	-4
COc1ccc(C=C2CCc3ccccc3C2=O)cc1	31%	.	.	.	.
O=S(=O)(c1ccccc1)c1nc(-c2ccc(Cl)cc2Cl)oc1N1CCCCCC1	.	.	-18%[46.1 µM]	29%[46.1 µM]	.
CCC(Sc1nc2ccncc2[nH]1)C(=O)Nc1ccc(F)cc1 (stereo unspecified)	.	.	?	9%[46.1 µM]	.
N#Cc1c(NC(=O)CSc2ncnc3c2cnn3-c2ccccc2Cl)sc2c1CCCC2	-2%	-3	?	?	-4
O=C(NC(=S)Nc1ccc2[nH]ncc2c1)c1ccccc1	7%	35*	-20%	-7%	88*
N#C[C@H]1[C@H](c2ccccc2)[C@](C#N)(C(=O)c2ccccc2)[C@@H]2C=Cc3ccccc3N21	.	42*	.	.	55
CC(c1ccon1)N(C)C(=O)CCc1nnc(C2(c3ccc(Cl)cc3)CCC2)o1 (stereo unspecified)	16%	21*	.	.	48*
SMILES	AMA1 RON2 block	CHX counter	MARV entry inh	LASV entry inh	Shiga toxin inh
CCOC(=O)CSc1nc(-c2ccc(C)cc2C)cc(-c2ccccc2)c1C#N	.	.	.	-13%[46.1 µM]	.
C/C(=N\Nc1nc(C)cc(C)n1)c1ccc(C)o1	54%	21*	-19%	1%	29
CN(c1ccccc1)S(=O)(=O)c1ccc(C(=O)NCc2ccco2)cc1	-18%	.	2%	?	.
O=C(NCCCN1CCOCC1)/C(=C/c1ccco1)NC(=O)c1ccccc1	-13%	-2	14%	6%	-10
O=C(NC1CC1)c1ccccc1	-6%	.	.	.	.
CC(C)(C)C(=O)/C=C(N)/C=C/c1ccccc1	-14%	28*	?	17%	35
N#Cc1c(NC(=O)c2ccc(Cn3cc(Br)cn3)o2)sc2c1CCCCC2	13%	39*	-30%	3%	103
COCCN1C(=O)c2cc(C(=O)Nc3ccc(C)c(F)c3)ccc2C1Nc1ccc(C)c(F)c1 (stereo unspecified)	11%	32*	1%	29%	94*
CCc1ccccc1NC(=O)Nc1ccc2c(c1)N(CC)C(=O)c1ccccc1S2	.	.	-19%[46.1 µM]	3%[46.1 µM]	.
Cc1ccc(NC(=O)N/C=C/c2ccco2)cc1C	-1%	12	4%	-1%	9
Cc1cc(C)nc(SCC(=O)Nc2ccc(Br)cn2)n1	5%	-2	-7%	5%	-13
Cc1ccc(Cl)cc1NS(=O)(=O)c1ccc2oc(=O)ccc2c1	-1%	-6	-27%[46.1 µM]	.	-3
CC(C)c1ccc(C2C3=C(CC(c4ccco4)CC3=O)Nc3nc(C(F)(F)F)nn32)cc1 (stereo unspecified)	.	9	.	.	-9
Oc1ccccc1C=NN1CCCCCC1	?	.	-1%	?	.
O=C1CCCC/C1=N\Nc1ccc(C2CCCCC2)cc1	.	39*	.	.	64*
COc1ccc(C(=O)Nc2ccccc2C(=O)Nc2ccccc2C(=O)O)cc1	-8%	29*	?	?	.
COc1ccc(-c2oc3cccnc3c2-c2ccc(OC)nc2)cc1	-3%	25*	.	.	22*
C/C(Cn1cnc([N+](=O)[O-])n1)=N\NC(=O)c1ccc(F)cc1	60%	25*	-30%	-4%	41*
Cc1ccc(CNc2ccc3c(c2)OCO3)cc1	?	42*	?	-22%	100*
COc1cc(OC)c(NC(=O)C(=O)CC(=O)c2ccc(C)cc2C)cc1Cl	9%	-8	?	8.2µM*	-10
Cc1cccc(N=Nc2c(C)nn(-c3ccccc3)c2N)c1C	-10%	77*	-21%	-2%	72*
CCOc1cc(C(=O)N/N=C/C(Br)=C/c2ccccc2)cc(OCC)c1OCC	40%	2	?	?	-16
CCOC(=O)c1cn(-c2ccccc2)nc1-c1ccncc1	-16%	-2	-19%	18%	-11
CC(C)CC(=O)c1c[nH]c(C(=O)NCCc2ccccn2)c1	4%	28*	1%	-4%	25
CN1CCS/C1=C/C=C1/SC(=S)N(Cc2ccccc2)C1=O	-10%[11.6 µM]	26*	?	14%	13
CC(=O)Nc1ccc(NC(=O)C(=O)c2cn(CC(=O)N3CCCC3)c3ccccc23)cc1	-6%	-1	1%	4%	23
CC(=O)c1ccc(NC(=O)CSc2nccn2CCc2ccccc2)cc1	0%	33*	-20%	?	88*
CC(=O)c1sc(NC(=O)COc2ccc(C(C)C)c(C)c2)nc1C	39%	2	23%[46.1 µM]	4%	-6

Bioassay records deposited in PubChem by National Center for Advancing Translational Sciences (NCATS).
